# Active and inactive are the calls of the source.
# Experiments:
# [1] = tested on: Plasmodium falciparum Sir2 (PF13_0152, Sir2A); experiment: Plasmodium falciparum Sir2A binding compounds – biochemical, small-molecule microarray, 635 nm fluorescence, primary screen (AID 1098); details: fluorescence 635 nm, higher = more signal;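 note: score merges spot fluorescence intensity with its signal-to-noise ratio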
# [2] = probe aDKK1 binding to arrayed compounds – biochemical, biotinylated probe, 635/667 nm fluorescence, primary screen (AID 1099); details: small-molecule microarray, higher = more signal;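 note: score merges 667nm spot fluorescence with signal to noise across triplicate slides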
# [3] = probe aCHRDL2 binding to arrayed compounds – biochemical, biotinylated probe, 635/667 nm fluorescence, primary screen (AID 1100); details: small-molecule microarray, higher = more signal
# [4] = change in splice reporter luminescence, either direction, cell-based, HEK293, spliceosome inhibition project, primary screen (AID 1101); details: HEK293 splicing luciferase reporter, 24 h, higher = more signal, called active from +8 up or from −8 down;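 note: HEK293 cells carrying a splicing-competent luciferase reporter gene; test concentration not given here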
# [5] = target: Fibroblast growth factor 10 (Homo sapiens) (UniProt O15520); experiment: compounds binding fibroblast growth factor 10 – biochemical, small-molecule microarray, 635 nm fluorescence, primary screen (AID 1102); details: FGF10 binding, fluorescence 635 nm, higher = more signal
# Fibroblast growth factor 10 (Homo sapiens), sequence (O15520 whole entry, looked up): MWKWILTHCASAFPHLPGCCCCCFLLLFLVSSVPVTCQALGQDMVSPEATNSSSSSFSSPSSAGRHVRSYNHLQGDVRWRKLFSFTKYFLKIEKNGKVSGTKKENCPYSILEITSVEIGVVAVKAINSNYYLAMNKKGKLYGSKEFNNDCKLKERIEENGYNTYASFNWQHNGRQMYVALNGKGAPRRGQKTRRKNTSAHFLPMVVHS
# [6] = tested on: glycogen synthase kinase-3 (GSK3A per assay name; protocol says GSK3B); experiment: compounds binding glycogen synthase kinase-3 – biochemical, small-molecule microarray, 635 nm fluorescence, GSK3A, primary screen (AID 1103); details: fluorescence 635 nm, higher = more signal; note: the record names both GSK3A and GSK3B
# [7] = target: Epidermal growth factor receptor (Homo sapiens) (UniProt P00533); experiment: compounds binding epidermal growth factor receptor – biochemical, small-molecule microarray, 635 nm fluorescence, primary screen (AID 1104); details: EGFR binding, higher = more signal;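 note: score merges 667 nm emission intensity with spot signal to noise over triplicate slides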
# Epidermal growth factor receptor (Homo sapiens), sequence (P00533 whole entry, looked up): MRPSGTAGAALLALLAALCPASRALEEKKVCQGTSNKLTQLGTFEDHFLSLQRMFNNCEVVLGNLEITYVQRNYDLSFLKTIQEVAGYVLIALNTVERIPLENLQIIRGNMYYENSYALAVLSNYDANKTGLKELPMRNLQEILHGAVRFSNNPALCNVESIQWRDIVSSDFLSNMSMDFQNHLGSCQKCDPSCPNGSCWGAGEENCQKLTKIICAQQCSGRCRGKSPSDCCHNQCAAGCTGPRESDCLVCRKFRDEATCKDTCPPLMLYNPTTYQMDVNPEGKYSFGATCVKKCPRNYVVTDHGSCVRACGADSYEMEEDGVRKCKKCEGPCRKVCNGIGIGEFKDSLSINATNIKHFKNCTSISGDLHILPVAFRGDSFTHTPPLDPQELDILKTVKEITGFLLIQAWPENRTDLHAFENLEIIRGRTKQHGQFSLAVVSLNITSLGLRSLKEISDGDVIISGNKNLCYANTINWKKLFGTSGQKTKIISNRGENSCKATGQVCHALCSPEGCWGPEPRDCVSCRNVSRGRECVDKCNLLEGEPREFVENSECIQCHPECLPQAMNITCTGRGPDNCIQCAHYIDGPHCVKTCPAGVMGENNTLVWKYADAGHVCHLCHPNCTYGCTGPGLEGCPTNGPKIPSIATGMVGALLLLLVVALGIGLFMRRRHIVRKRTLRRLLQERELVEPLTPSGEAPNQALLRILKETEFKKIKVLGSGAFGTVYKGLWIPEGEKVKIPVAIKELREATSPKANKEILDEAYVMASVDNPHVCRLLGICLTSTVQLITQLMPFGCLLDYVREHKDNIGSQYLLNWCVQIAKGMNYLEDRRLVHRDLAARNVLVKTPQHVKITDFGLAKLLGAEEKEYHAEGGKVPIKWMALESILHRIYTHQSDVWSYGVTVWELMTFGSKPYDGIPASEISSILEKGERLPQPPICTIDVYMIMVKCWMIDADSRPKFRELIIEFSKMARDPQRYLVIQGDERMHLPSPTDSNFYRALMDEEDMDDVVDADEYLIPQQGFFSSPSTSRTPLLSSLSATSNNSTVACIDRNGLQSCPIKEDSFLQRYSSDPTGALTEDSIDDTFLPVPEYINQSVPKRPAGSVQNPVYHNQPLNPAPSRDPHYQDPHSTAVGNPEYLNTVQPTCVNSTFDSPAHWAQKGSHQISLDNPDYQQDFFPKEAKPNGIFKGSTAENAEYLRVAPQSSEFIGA
# [8] = target: Follistatin-related protein 3 (Homo sapiens) (UniProt O95633); experiment: compounds binding follistatin-related protein 3 – biochemical, small-molecule microarray, 635 nm fluorescence, primary screen (AID 1105); details: FSTL3 binding, higher = more signal;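 note: score merges emission near 667 nm and signal to noise per printed spot across three slides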
# Follistatin-related protein 3 (Homo sapiens), sequence (O95633 whole entry, looked up): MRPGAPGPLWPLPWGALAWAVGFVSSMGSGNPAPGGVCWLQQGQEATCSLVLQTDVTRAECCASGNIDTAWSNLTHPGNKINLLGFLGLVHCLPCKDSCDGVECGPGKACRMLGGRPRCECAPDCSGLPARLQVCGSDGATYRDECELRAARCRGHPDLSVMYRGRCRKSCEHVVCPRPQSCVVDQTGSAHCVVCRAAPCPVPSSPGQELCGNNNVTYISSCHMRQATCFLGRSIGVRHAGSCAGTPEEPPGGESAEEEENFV
# [9] = target: Dickkopf-related protein 1 (Homo sapiens) (UniProt O94907); experiment: small molecules binding DKK1 protein – biochemical, small-molecule microarray, 635 nm fluorescence scan, primary screen (AID 1106); details: higher = more signal;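 note: score merges emission near 667 nm with signal to noise over three replicate slides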
# Dickkopf-related protein 1 (Homo sapiens), sequence (O94907 whole entry, looked up): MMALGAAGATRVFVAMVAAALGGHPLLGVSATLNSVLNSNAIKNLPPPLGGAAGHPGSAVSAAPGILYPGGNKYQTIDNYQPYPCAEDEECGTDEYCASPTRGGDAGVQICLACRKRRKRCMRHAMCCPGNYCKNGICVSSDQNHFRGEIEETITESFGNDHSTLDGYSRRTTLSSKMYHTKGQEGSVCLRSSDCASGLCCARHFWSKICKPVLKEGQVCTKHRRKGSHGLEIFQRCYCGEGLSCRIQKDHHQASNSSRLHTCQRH
# [10] = tested on: Inhibin beta A chain (activin A); experiment: small molecules binding activin A – biochemical, small-molecule microarray, 635 nm fluorescence scan, primary screen (AID 1107); details: INHBA, higher = more signal;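 note: mouse activin A protein probed at 4.33 µg/mL on printed slides; score merges bound-protein fluorescence near 667 nm with spot signal-to-noise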
# [11] = tested on: Human papillomavirus type 1a protein E7 (residues 44-93); experiment: small molecules binding HPV E7 44-93 – biochemical, small-molecule microarray, residues 44-93, 635 nm fluorescence, primary screen (AID 1108); details: fluorescence 635 nm, higher = more signal;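 note: E7 fragment applied at 1 µg/mL in TBST for 1 h at 4 C; score combines spot fluorescence with its signal to noise ratio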
# [12] = hepatitis C replication reporter changes, two-sided – Huh7 cells, luciferase reporter, HCV replication inhibitor project, primary screen (AID 1109); details: Huh7 HCV replicon luciferase reporter, 48 h; higher = more signal;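 note: huh7 hepatoma cells harbouring a luciferase neomycin HCV replicon reporter; luciferase luminescence as measure of HCV replicon replication; test concentration not given here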
# [13] = target: Left-right determination factor 2 (Homo sapiens) (UniProt O00292); experiment: small molecules binding LEFTY2 protein – biochemical, small-molecule microarray, 635 nm fluorescence scan, primary screen (AID 1110); details: higher = more signal
# Left-right determination factor 2 (Homo sapiens), sequence (O00292 whole entry, looked up): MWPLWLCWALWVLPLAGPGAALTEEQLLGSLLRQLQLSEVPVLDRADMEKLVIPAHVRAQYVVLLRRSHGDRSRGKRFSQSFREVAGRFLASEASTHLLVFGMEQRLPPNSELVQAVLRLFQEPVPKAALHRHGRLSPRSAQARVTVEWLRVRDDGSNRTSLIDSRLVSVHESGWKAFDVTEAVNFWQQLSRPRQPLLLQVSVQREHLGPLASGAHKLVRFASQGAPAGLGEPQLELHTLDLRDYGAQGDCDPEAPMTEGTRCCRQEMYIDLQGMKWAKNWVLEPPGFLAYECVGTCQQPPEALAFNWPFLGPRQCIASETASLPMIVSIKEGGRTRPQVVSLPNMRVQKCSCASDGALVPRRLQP
# [14] = target: Calmodulin-1 (Homo sapiens) (UniProt P0DP23); experiment: small molecules binding calmodulin-1 with EGTA – biochemical, small-molecule microarray, Cy5-labelled CALM1, profiling panel (AID 1111); details: Cy5-CALM1 binding fluorescence, higher = more signal;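 note: labelled calmodulin applied in Tris saline Tween buffer holding calcium plus EGTA and DTT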
# [15] = target: Calmodulin-1 (Homo sapiens) (UniProt P0DP23); experiment: small molecules binding Ca-loaded calmodulin-1 – biochemical, small-molecule microarray, Cy5-labelled CALM1, plus calcium, artefact control for SMM control-protein annotation, profiling panel (AID 1112); details: Cy5-CALM1 binding fluorescence, higher = more signal;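 note: score merges spot fluorescence with signal to noise from triplicate slides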
# [16] = probe aWnt5a binding to arrayed compounds – biochemical, biotinylated probe, 635/667 nm fluorescence, primary screen (AID 1113); details: small-molecule microarray, higher = more signal;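 note: score merges 667 nm fluorescence intensity with signal-to-noise per printed feature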
# [17] = probe aShh binding to arrayed compounds – biochemical, biotinylated probe, 635/667 nm fluorescence, primary screen (AID 1114); details: small-molecule microarray, higher = more signal;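 note: probe is biotin-labelled aShh protein from a stem cell growth factor screen; measures binding of labelled protein to compounds printed on the slide; score merges feature fluorescence at 667 nm with signal-to-noise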
# [18] = probe aNog binding to arrayed compounds – biochemical, biotinylated probe, 635/667 nm fluorescence, primary screen (AID 1115); details: small-molecule microarray, higher = more signal;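 note: probe is biotinylated aNog protein used at 0.15 µg/mL for 1 h at 4 C; z-score combines 667 nm fluorescence of each spot with its signal to noise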
# [19] = target: Torsin-1A-interacting protein 1 (Homo sapiens) (UniProt Q5JTV8); experiment: compound microarray binding of lysate hLAP1 – cell lysate, small-molecule microarray, COS7 lysate, 635/667 nm fluorescence, primary screen (AID 1116); details: 635 nm fluorescence, higher = more signal
# Torsin-1A-interacting protein 1 (Homo sapiens), sequence (Q5JTV8 whole entry, looked up): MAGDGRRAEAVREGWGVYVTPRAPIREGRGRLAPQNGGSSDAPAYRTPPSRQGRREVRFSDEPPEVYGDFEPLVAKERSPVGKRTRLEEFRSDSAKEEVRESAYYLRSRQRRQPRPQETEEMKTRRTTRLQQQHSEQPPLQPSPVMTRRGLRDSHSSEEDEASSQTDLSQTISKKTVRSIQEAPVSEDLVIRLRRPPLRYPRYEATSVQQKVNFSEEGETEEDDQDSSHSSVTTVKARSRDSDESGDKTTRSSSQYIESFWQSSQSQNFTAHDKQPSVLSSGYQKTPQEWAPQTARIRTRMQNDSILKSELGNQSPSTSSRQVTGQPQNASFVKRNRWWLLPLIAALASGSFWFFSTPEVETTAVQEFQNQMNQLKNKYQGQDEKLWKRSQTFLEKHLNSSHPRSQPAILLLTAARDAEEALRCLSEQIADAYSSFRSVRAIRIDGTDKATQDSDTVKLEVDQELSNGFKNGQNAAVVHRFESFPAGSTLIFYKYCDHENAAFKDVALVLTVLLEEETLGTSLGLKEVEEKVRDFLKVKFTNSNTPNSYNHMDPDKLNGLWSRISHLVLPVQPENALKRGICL
# [20] = target: Alpha-bungarotoxin (Bungarus multicinctus) (UniProt P60615); experiment: compounds binding labelled alpha-BTX control protein – biochemical, small-molecule microarray, Alexa647 label, 635/667 nm fluorescence, artefact control for SMM control protein annotation, profiling panel (AID 1117); details: alpha-BTX-A647 binding fluorescence, higher = more signal
# Alpha-bungarotoxin (Bungarus multicinctus), sequence (P60615 whole entry, looked up): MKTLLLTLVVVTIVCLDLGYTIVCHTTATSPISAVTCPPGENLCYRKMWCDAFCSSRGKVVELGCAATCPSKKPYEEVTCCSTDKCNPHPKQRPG
Compound,composite z-score [1],composite z-score [2],composite z-score [3],z-score [4],composite z-score [5],composite z-score [6],composite z-score [7],composite z-score [8],composite z-score [9],composite z-score [10],composite z-score [11],z-score [12],composite z-score [13],composite z-score [14],composite z-score [15],composite z-score [16],composite z-score [17],composite z-score [18],composite z-score [19],composite z-score [20]
C=C(C(=O)CC[C@H](OC(C)=O)c1ccc(CO)o1)C(C)C,1.73,-0.272,-0.476,-1.4 (inactive),0.0843,0.626,-0.986,-0.144,0.24,0.0011,-0.559,-1.52,-0.586,-0.579,-0.758,-0.096,0.0048,-0.309,1.15,-0.292
COCCOC(=O)N1C(=O)[C@@]2(c3ccccc31)[C@H](C(=O)Nc1nc3ccccc3s1)[C@H]1C(=O)O[C@H](c3ccccc3)[C@H](c3ccccc3)N1[C@@H]2c1ccc(O)cc1,1.05,0.356,0.361,-1.56 (inactive),0.998,1.29,0.534,0.775,0.709,0.927,1.1,-2.04,1.02,1.74,1.07,0.0044,0.489,0.134,0.94,2.07
CC(C)N1CC=CC23O[C@@H]4/C=C\CCCOC(=O)C4[C@H]2C(=O)N(CCCO)[C@@H]3C1=O (stereo not given in full),2.12,-0.201,0.787,0.073 (inactive),-0.352,-0.762,-1.64,-1.07,-1,0.967,-0.0197,-0.597,-1.83,-0.311,0.412,-0.14,-0.0959,0.0824,-0.0239,-2.18
COCCCNC(=O)[C@@]1(Cc2ccccc2CN=[N+]=[N-])COC(c2ccc(OCCCO)cc2)=N1,1.59,1.28,1.39,-0.807 (inactive),1.38,0.266,-0.474,-0.0087,-1.58,0.731,0.989,-1.97,-0.645,1.78,0.96,0.299,0.454,1.75,2.45,0.911
CC(C)(C)OC(=O)CC[C@@]1(C(=O)N2CCOCC2)N=C(c2ccc(OCCCO)cc2)O[C@@H]1c1ccccc1,1.12,1.33,1.36,-1.17 (inactive),0.728,0.943,-0.384,-0.462,-0.607,0.743,0.358,-0.0126,-0.26,2.08,1.31,-0.0403,0.798,1.4,3.32,2.06
COc1ccc(C#Cc2ccc3c(c2)[C@]2(C(=O)N3)[C@H](c3ccc(O)cc3)N3[C@H](c4ccccc4)[C@H](c4ccccc4)OC(=O)[C@H]3[C@@H]2C(=O)N2CCN(c3ncccn3)CC2)cc1,0.595,0.762,0.657,-0.835 (inactive),0.388,0.424,0.0077,0.219,-0.0775,0.0381,0.778,-1.15,-0.0042,1.95,0.707,0.0236,0.842,0.353,1.28,1.75
CC(C)C(CO)N1C(=O)[C@@H]2[C@H]3C(=O)OCC=C[C@H]3OC23C=CCN(Cc2ccccc2)C(=O)[C@@H]13 (stereo not given in full),-0.734,-0.26,0.0297,-0.346 (inactive),-0.367,-0.882,-1.12,-0.718,-0.149,0.859,-1.25,-0.498,-0.275,-0.886,-0.783,-0.256,0.0141,0.0342,-0.207,-1.44
O=C(O)[C@H]1C[C@H]2C(=O)NCC(=O)N2[C@H]1c1cccc(OCCO)c1,1.69,0.809,0.725,-0.387 (inactive),0.082,0.444,0.0343,0.778,0.552,1.5,0.22,3.1,-0.166,0.338,0.921,0.291,0.0118,0.906,1.51,1.81
O=C(N1CCCCC1)[C@@]1(Cc2ccccc2)N=C(c2ccc(OCCCO)cc2)O[C@H]1c1ccccc1,1.43,1.26,1.31,-1.96 (inactive),0.942,0.258,-0.32,0.606,0.0474,0.766,0.73,-2.94,-0.458,2.45,1.09,0.801,0.106,1.9,2.95,3.12
COCCOC(=O)N1C(=O)[C@@]2(c3cc(C#CC4(O)CCCCCC4)ccc31)[C@H](c1ccc(O)cc1)N1[C@H](c3ccccc3)[C@H](c3ccccc3)OC(=O)[C@H]1[C@@H]2C(N)=O,0.98,0.106,0.375,-0.652 (inactive),0.744,0.0417,0.0818,0.585,0.577,0.311,1.06,-0.0511,-0.0539,2.23,0.0903,0.0719,-0.223,0.725,0.852,1.97
COc1ccc([Si](C)(C)[C@H]2[C@H](CC(=O)N(CCO)Cc3ccccc3)O[C@@]3(C(=O)N(Cc4cccc(N5C(=O)COc6ccccc65)c4)c4ccccc43)[C@@H]2C)cc1,1.29,-0.209,0.202,-2.08 (inactive),0.963,0.183,0.456,0.628,0.506,0.702,-0.591,-3.88,0.962,-0.13,-0.408,-0.203,0.564,0.389,0.836,1.57
CCN(CC)c1ccc(N2CC=CC34O[C@@H]5C=CCOC(=O)[C@@H]5[C@H]3C(=O)N(C(CO)C(C)C)[C@@H]4C2=O)cc1 (stereo not given in full),-0.0952,-0.239,-0.202,-0.133 (inactive),-0.608,-0.142,-1.01,-0.586,0.0041,0.761,-0.825,-0.496,-0.827,-0.647,-0.752,-0.129,-0.0626,-0.481,-0.257,-0.274
CCCNC(=O)[C@@]1(Sc2ccc(C)cc2)CC(=O)N(Cc2cc(C(F)(F)F)cc(C(F)(F)F)c2)[C@@H]1c1ccc(CO)cc1I,1.24,0.832,1.11,-2.39 (inactive),-0.544,-0.656,-0.711,-0.372,-0.799,1.08,-0.536,-1.41,-1.58,1.54,1.11,-0.0512,0.0141,0.573,1.68,0.521
COc1ccc([Si](C)(C)[C@@H]2[C@@H](CC(=O)N3CCC[C@H]3CO)O[C@]3(C(=O)N(Cc4ccc(I)cc4)c4ccccc43)[C@H]2C)cc1,0.648,-0.0319,0.0052,-1.62 (inactive),0.637,1.29,0.743,1.23,1.13,0.752,0.152,-2.22,0.46,1.51,1.15,-0.165,0.0611,0.201,0.252,1.31
C#CCOc1ccc(C[C@H]2C(=O)O[C@H](Cc3ccccc3)[C@H](/C=C/C3CC3)N2CC#C)cc1,1.32,-0.162,-0.0338,-1.18 (inactive),-0.425,-0.526,-0.925,-0.566,-0.175,0.809,-0.462,-2.14,-0.36,-0.491,-0.685,-0.176,-0.153,-0.433,0.204,0.0192
C[N+](C)(C)CCCC[C@@H]1NC(=O)[C@H]2C[C@@H](C(=O)NCCCCCN)[C@@H](c3cccc(OCCO)c3)N2C1=O,1.19,1.23,1.02,-1.82 (inactive),0.837,0.985,-0.0784,0.564,0.044,1.63,1.2,-0.295,-1.17,1.3,0.767,0.133,0.302,0.708,1.91,2.15

# Source: PubChem BioAssay
